Experimental data published in PubChem BioAssay.
Active and inactive are the calls of the source.

Key:
Albumin (Bos taurus) = Albumin (Bos taurus) (UniProt P02769); assay: compounds binding labelled BSA control protein – biochemical, small-molecule microarray, Alexa647 label, 635/667 nm fluorescence, artefact control for SMM control protein annotation, profiling panel (AID 1118); conditions: BSA-A647 binding, fluorescence 635 nm, higher = more signal;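 further: score merges 667 nm emission intensity and signal-to-noise per printed compound spot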
[1] = probe aXIP binding to arrayed compounds – biochemical, NeuroSMM set, 635/667 nm fluorescence, primary screen (AID 1119); conditions: small-molecule microarray, higher = more signal, called active from +8 up or from −8 down;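 further: probe is the protein aXip251-270 applied at 1 µg/mL to compound-printed slides; binding of probe to printed compounds measured as 667 nm fluorescence plus signal to noise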
[2] = probe aNOTCH3 binding on compound microarray – biochemical, small-molecule microarray, 635/667 nm fluorescence, primary screen (AID 1120); conditions: higher = more signal;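 further: probe is a biotin-tagged antibody raised against NOTCH3 rather than NOTCH3 protein; score merges spot fluorescence near 667 nm with spot signal to noise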
[3] = probe aNOTCH2 binding on compound microarray – biochemical, small-molecule microarray, 635/667 nm fluorescence, primary screen (AID 1121); conditions: higher = more signal;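 further: score merges feature fluorescence read at 667 nm with its signal to noise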
[4] = target: Carbonic anhydrase 2 (Homo sapiens) (UniProt P00918); assay: compounds binding carbonic anhydrase 2 – biochemical, small-molecule microarray, Alexa647-labelled CAII, profiling panel (AID 1122); conditions: CAII-A647 binding fluorescence, higher = more signal
[5] = COS7 lysate on small-molecule microarray, probe aHis, 635 nm (AID 1123); conditions: COS7 cell lysate, fluorescence, higher = more signal;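 further: z-score combines 667nm fluorescence intensity with signal-to-noise per printed compound spot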
[6] = probe aLAP1 signal on lysate-treated microarray – cell lysate, small-molecule microarray, COS7 lysate, primary screen (AID 1124); conditions: probe aLAP1, fluorescence, higher = more signal;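 further: lysate comes from COS7 cells expressing LAP1 and is applied at 0.3 µg/mL; score merges spot fluorescence near 667 nm with signal-to-noise over triplicate slides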
Sam68 (KHDRBS1) = assay: compounds binding KHDRBS1 protein – biochemical, small-molecule microarray, 635 nm fluorescence, primary screen (AID 1125); conditions: higher = more signal;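 further: score merges 667 nm channel intensity with signal to noise over triplicate slides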
[7] = test system: Chordin-like protein 2 (CHRDL2); assay: compounds binding chordin-like 2 – biochemical, small-molecule microarray, 635 nm fluorescence, primary screen (AID 1126); conditions: fluorescence 635 nm, higher = more signal;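 further: printed compound slides probed with Chrdl2 protein at 4 µg/mL for 1 h at 4 C; score merges 667 nm emission intensity with signal to noise over three replicate slides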
[8] = target: Concanavalin-A (Canavalia ensiformis) (UniProt P02866); assay: compounds binding concanavalin A lectin – biochemical, small-molecule microarray, Alexa647 label, 635 nm, artefact control for SMM control protein annotation, primary screen (AID 1127); conditions: ConA-A647 binding fluorescence, higher = more signal;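 further: z combines 667 nm emission intensity with signal-to-noise across three replicate slides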
Chain of Concanavalin-A (Canavalia ensiformis) (P02866 whole entry, looked up): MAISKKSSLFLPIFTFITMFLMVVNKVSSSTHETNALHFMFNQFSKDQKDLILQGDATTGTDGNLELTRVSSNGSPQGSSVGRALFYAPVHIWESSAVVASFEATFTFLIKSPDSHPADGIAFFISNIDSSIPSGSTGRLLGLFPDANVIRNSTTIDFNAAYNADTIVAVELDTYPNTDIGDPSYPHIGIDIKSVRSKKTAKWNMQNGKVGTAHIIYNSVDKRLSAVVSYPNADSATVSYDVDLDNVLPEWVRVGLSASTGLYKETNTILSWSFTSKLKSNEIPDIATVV

Chain of Albumin (Bos taurus) (P02769 whole entry, looked up): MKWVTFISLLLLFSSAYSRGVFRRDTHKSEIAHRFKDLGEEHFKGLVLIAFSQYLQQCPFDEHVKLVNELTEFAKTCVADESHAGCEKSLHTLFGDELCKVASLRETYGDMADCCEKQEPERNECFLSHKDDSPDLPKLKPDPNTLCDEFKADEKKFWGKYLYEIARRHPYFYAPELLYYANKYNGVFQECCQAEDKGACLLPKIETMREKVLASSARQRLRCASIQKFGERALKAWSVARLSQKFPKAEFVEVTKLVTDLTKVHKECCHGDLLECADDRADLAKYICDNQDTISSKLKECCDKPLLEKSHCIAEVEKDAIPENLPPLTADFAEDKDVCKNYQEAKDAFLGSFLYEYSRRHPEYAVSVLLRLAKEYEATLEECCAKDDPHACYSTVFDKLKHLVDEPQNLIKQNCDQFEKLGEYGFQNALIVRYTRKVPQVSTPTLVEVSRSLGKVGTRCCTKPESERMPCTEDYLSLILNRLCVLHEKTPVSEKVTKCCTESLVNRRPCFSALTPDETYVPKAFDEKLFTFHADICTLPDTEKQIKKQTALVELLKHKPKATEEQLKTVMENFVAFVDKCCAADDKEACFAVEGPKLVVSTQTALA

Structure (SMILES)	composite z-score (Albumin (Bos taurus))	composite Z-score [1]	composite z-score [2]	composite z-score [3]	composite z-score [4]	composite z-score [5]	composite z-score [6]	composite z-score (Sam68 (KHDRBS1))	composite z-score [7]	composite z-score [8]
O=C1NC(=O)C2C1C=CC(C(O)c1cccs1)N2Nc1ccc(Cl)cc1Cl (stereo not given)	0.165	-0.196 (inactive)	0.267	0.181	0.723	1.03	0.293	-0.374	-0.352	-0.376
CC(C)[Si](C#Cc1ccc(Oc2ccccc2)cc1)(O[Si](C#Cc1ccc(Oc2ccccc2)cc1)(C(C)C)C(C)C)C(C)C	0.216	0.387 (inactive)	-0.0188	-0.037	0.603	0.407	0.115	0.562	0.156	-0.76
C=C(COC)/C(=C/C[C@H](OC(C)=O)c1ccc(CO)o1)c1cc(C(=O)OC)ccc1OC	0.424	0.482 (inactive)	-0.103	-0.155	0.654	0.107	0.022	0.322	0.0151	-0.714
Cc1ccc(S[C@]2(C(=O)O)CC(=O)N(C(C)C)[C@@H]2c2ccc(CO)cc2I)cc1	0.162	0.556 (inactive)	0.208	0.164	0.566	1.99	0.73	0.784	-0.17	1.03
COCCOC(=O)N1C(=O)[C@@]2(c3cc(C#Cc4ccc(OC)cc4)ccc31)[C@H](c1ccccc1OCCO)N1[C@H](c3ccccc3)[C@H](c3ccccc3)OC(=O)[C@H]1[C@@H]2C(=O)NC[C@H](O)c1ccccc1	-0.0206	-0.112 (inactive)	0.156	-0.115	0.528	1.6	0.618	1.29	0.711	0.999
Cc1ccc([C@@H]2C[C@@H](Sc3ccccc3)[C@H](C(=O)O)CN2S(=O)(=O)c2ccc(C)cc2)cc1	0.26	-0.571 (inactive)	0.171	0.0019	0.726	2.89	0.986	1.29	-0.144	1.03
COc1cccc(-c2cccc(=O)o2)c1	-0.172	2.41 (inactive)	0.366	0.38	0.111	0.175	-0.0345	-0.579	0.683	-0.664
CC(C)(C)OC(=O)CC[C@]1(C(=O)N2CCOCC2)N=C(c2ccc(OCCCO)cc2)O[C@H]1c1ccccc1N=[N+]=[N-]	0.55	0.103 (inactive)	0.133	0.119	0.743	2.36	0.947	1.28	-0.135	0.973
C=C[C@H](OC)[C@@H](OC(=O)Nc1ccc(OC)cc1)c1ccc(O)c(F)c1	-1.15	0.111 (inactive)	-0.333	-0.217	0.562	2.28	0.953	0.96	-1.85	-1.15
C=CCOC(=O)[C@H]1[C@@H]2C(=O)O[C@@H](c3ccccc3)[C@@H](c3ccccc3)N2[C@@H](c2ccc(OCCOC(=O)[C@@H]3C[C@@H]4C(=O)N[C@@H](CCCCNC(C)=O)C(=O)N4[C@@H]3c3ccc(O)cc3)cc2)[C@]12C(=O)Nc1ccccc12	-0.729	0.282 (inactive)	0.173	-0.0291	0.638	1.94	0.21	1.3	1	1.2
CC(C)NC(=O)[C@@]1(c2ccc([N+](=O)[O-])cc2)CC(=O)N(C2CCCCC2)[C@@H]1c1ccc(CO)cc1I	0.0092	0.691 (inactive)	-0.0647	0.083	0.421	1.27	0.321	0.93	-0.589	0.347
C[N+](C)(C)CCCCNC(=O)[C@H]1C[C@H]2C(=O)N3CCC[C@H]3C(=O)N2[C@H]1c1cccc(OCCO)c1	-1.75	-0.166 (inactive)	-0.0663	-0.0942	0.73	0.647	0.815	-0.531	1.3	-0.303
C=C(CC1([C@@H](NP(=O)(c2ccccc2)c2ccccc2)[C@H]2C[C@@H]2CCCC)CC1)c1ccccc1	0.844	0.121 (inactive)	0.335	0.17	0.252	2.67	-0.293	1.14	-0.874	0.546
C=CCNC(=O)[C@H]1[C@@H]2C(=O)O[C@@H](c3ccccc3)[C@@H](c3ccccc3)N2[C@@H](c2ccccc2OCCO)[C@]12C(=O)Nc1ccc(C#CCC(C(=O)OC)C(=O)OC)cc12	-0.195	1.15 (inactive)	0.308	0.0029	0.251	2.23	0.634	1.29	1.37	0.944
C=C[C@H](CO[Si](CC)(CC)CC)N(Cc1ccc(OC(C)=O)c(OC)c1)S(=O)(=O)c1ccc(Br)cc1	0.848	0.646 (inactive)	0.295	0.0727	0.56	1.33	0.897	1.29	1.31	1.13
COc1ccc(C#Cc2ccc3c(c2)[C@]2(C(=O)N3)[C@H](C(=O)NC[C@H](O)c3ccccc3)[C@H]3C(=O)O[C@H](c4ccccc4)[C@H](c4ccccc4)N3[C@@H]2c2ccc(O)cc2)cc1	0.186	0.658 (inactive)	0.0585	-0.139	0.566	2.46	0.624	1.29	-0.0259	1.13
